Test results: PubChem BioAssay AID540263 (National Center for Advancing Translational Sciences (NCATS), 2011)
Out of some 340,000 compounds screened, about 100 (0.029%) were called active. Another 8% or so got no clear call; they are omitted. Calls follow the shape of the full dose curve. Shown is part of a subset that was picked to be rich in actives.

biological target: Importin subunit beta-1 (Homo sapiens) (UniProt Q14974); assay: qHTS Assay for Inhibitors of Rango (Ran-regulated importin-beta cargo) - Importin beta complex formation; settings: Rango CFP/YFP FRET sensor + importin beta, 45 min; series mostly up to 92.2 µM; inhibition of complex formation: at the top concentration;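 also: 0% = DMSO wells and 100% = buffer wells lacking importin beta; nearly all actives have a fitted effect of over 15% in size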
Text: NIH Molecular Libraries Probe Production Centers Network [MLPCN] NIH Chemical Genomics Center [NCGC] MLPCN Grant: R03 MH090808-01A1 Assay Submitter (PI): Petr Kalab NCGC Assay Overview: The small GTPase Ran regulates transport of macromolecules between the nucleus and the cytoplasm (nuclear transport) and has important functions in mitotic spindle assembly, nuclear envelope (NE) formation and nuclear pore complex (NPC) assembly. RanGTP gradient is thought to promote spindle assembly by providing a spatial clue to microtubule nucleation and Aurora A activation. Because the localized release and binding of importin alpha cargo relays this spatial clue to SAFs, inhibitors of the Rango - importin beta complex can then be used in further understanding their role in cell cycle specifically in mitosis progression. […] Activation of Aurora A has been linked to different types of cancer and a number of Aurora kinase inhibitors are being developed as potential canter therapeutics therefore, identified inhibitors of this complex could be developed into potential anti-mitotic probes for cancer treatment. Purified recombinant proteins Rango and importin beta were provided by the assay submitter. The assay used a fluorescence resonance energy transfer (FRET) Rango biosensor that contains the IBB of human snurportin 1 flanked by yellow fluorescent protein (EYFP) at the amino terminus and cerulean CFP10 at the carboxy terminus. […] Inhibitors will therefore be identified based on the ability to interfere with the FRET signal decrease. DMSO treated and no importin beta (buffer only) wells were used as negative and positive controls respectively. FRET readings were obtained at two time points. FRET reading prior to importin beta addition (pre-read) were used flag potential compound interference; FRET reading after importin beta addition (post-read) were used to identify inhibitors using the FRET ratio parameter.
NCGC Assay Protocol Summary: Two and a half uL/well of Rango-buffer solution (50 nM Rango, 1x PBS, 1mM DTT, 0.02% Tween-20, 0.1% BSA final concentrations) was dispensed into 1536-well assay plates (Greiner, solid black medium-binding plates) with Aurora Discovery BioRAPTR Flying Reagent Dispenser (FRD; Beckton-Dickenson). Compound solution (23 nL) was transferred to the assay plate using Kalypsys pin tool equipped with a 1536-pin tool and incubated at room temperature for 5 min followed by a FRET pre-read using the PerkinElmer Envision plate reader. Two and a half uL/well of Importin beta - buffer solution (0.125 microM importin beta, 1x PBS, 1mM DTT, 0.02% Tween-20, 0.1% BSA final concentrations) were then added and incubated at room temperature giving a final reaction volume of 5uL. After 45min FRET post-read was obtained via the Envision plate reader using the same optics and settings as the pre-read (CFP/YFP optimized dual optical module D450/D505; excitation mirror CFP 430/24 nm; and emission filters CFP 486/10 nm and YFP 530/10 nm).

Chain of Importin subunit beta-1 (Homo sapiens) (Q14974 whole entry, looked up): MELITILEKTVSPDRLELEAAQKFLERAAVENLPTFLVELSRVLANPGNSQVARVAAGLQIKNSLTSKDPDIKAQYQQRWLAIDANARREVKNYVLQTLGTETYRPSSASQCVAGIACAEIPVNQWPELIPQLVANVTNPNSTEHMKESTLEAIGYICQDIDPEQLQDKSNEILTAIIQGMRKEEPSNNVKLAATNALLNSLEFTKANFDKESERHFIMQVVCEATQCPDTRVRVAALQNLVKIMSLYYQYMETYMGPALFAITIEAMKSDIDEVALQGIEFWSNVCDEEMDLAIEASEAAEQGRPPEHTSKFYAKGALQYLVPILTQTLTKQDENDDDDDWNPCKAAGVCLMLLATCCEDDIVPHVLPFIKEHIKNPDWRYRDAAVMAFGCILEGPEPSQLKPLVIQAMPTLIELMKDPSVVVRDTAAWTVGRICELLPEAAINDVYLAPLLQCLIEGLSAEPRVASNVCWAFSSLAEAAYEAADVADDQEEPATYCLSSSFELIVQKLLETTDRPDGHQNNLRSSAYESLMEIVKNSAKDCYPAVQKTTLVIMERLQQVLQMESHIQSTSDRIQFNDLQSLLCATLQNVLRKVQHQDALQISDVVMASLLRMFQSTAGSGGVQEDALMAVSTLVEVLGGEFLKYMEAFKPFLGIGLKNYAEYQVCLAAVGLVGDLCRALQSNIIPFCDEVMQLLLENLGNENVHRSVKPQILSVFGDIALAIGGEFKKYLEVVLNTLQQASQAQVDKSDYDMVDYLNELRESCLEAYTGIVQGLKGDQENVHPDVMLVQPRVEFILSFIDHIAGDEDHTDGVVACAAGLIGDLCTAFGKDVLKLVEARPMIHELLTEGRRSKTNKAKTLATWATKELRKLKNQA

Compound | inhibition of complex formation
CC(C)=CCc1ccc(O)c(=O)cc1C(C)C | -0.975% (inactive)
O=C(Nc1ccc2ccccc2c1[N+](=O)[O-])c1ccccc1 | 3.45% (inactive)
COc1ccc(Cl)cc1C=CC=NNC(=O)c1ccncc1 | 4.63% (inactive)
CC(C)(C)OC(=O)N1CCC(C(=O)Nc2cccc(C(=O)NCCc3ccccc3)c2)CC1 | 1.14% (inactive)
COC1=CC(=O)OC(C)(c2ccccc2)C1 (centres undefined) | -1.43% (inactive)
Cc1ccc(Nc2c(O)nc[nH]c2=O)cc1C | -7.42% (inactive)
CCCN(CC(=O)Nc1ccccc1C)C(=O)c1ccc(OCC(=O)N2CCOCC2)c(OCC)c1 | -0.312% (inactive)
COc1ccc(-c2ccc3c(c2)[C@@H]2C[C@H](N(C)S(=O)(=O)c4ccccc4)[C@H]([C@H](C)O)C(=O)N2CC3)cc1 | -1.31% (inactive)
CC1(C)N=C(N)NC(Nc2ccc(Cl)cc2)=N1 | 2.24% (inactive)
CN(C(=O)c1cccc(NC(=O)Cc2ccc(NC(=O)C3CCN(C(=O)C4CCCCC4)CC3)cc2)c1)C1CCC1 | -2.04% (inactive)
CC(C)(C)c1nnc2sc(SCC(O)=C(C#N)c3nc4ccccc4[nH]3)nn2c1=O | 0.14% (inactive)
Cc1ccc(S(=O)(=O)N2CCN(C(=O)c3cc(S(=O)(=O)N4CCOCC4)ccc3F)CC2)cc1 | -3.27% (inactive)
Cc1nn(-c2ncccn2)c2c1C(=O)CC(C)(C)C2Br (centres undefined) | -3.68% (inactive)
CCN(CC(=O)Nc1c(F)cccc1F)C(=O)Cc1cccs1 | -5.32% (inactive)
NC(=O)c1ccc(N2CCCC2)nc1 | 0.637% (inactive)
COc1cc2[nH]c(O)c(C=O)c2cc1OC | -0.216% (inactive)
CC/C(=C\c1ccc(Cl)cc1)c1ccncc1 | 0.876% (inactive)
COc1ccc(Cl)cc1C=CC=Nc1ccc(S(N)(=O)=O)cc1 | -2.29% (inactive)
COc1ccc(CCNC(=O)c2ccc(NC(=O)CC3SC(N4CCCCC4)=NC3=O)cc2)cc1OC (centres undefined) | -3.12% (inactive)
CSCCC(NC(=O)COc1ccccc1)C(=O)N1CCN(c2cccc(C(F)(F)F)c2)CC1 (centres undefined) | 4.24% (inactive)
CCCCN1CC(COc2ccccc2)Oc2cccc(F)c2S1(=O)=O (centres undefined) | 2.87% (inactive)
O=C(NN=Cc1ccccc1)c1ccccc1 | -2.28% (inactive)
O=C(Nc1c(Br)cc2c(c1Br)Cc1cc([N+](=O)[O-])ccc1-2)C(Cl)Cl | -0.563% (inactive)
CC(=O)OC1CCC2C3CCC4=C(CC(F)C(=O)C4)C3CCC12C (centres undefined) | -1.03% (inactive)
O=[N+]([O-])c1ccc(COc2ccccc2CN2CCOCC2)cc1 | 3.71% (inactive)
COc1cccc(CC(=NO)c2cccc(OC)c2)c1 | -0.088% (inactive)
NC(=O)C1(Nc2ccc(-c3ccccc3)cc2)CCCC1 | 0.958% (inactive)

Compound | inhibition of complex formation
O=C(O)C(=Cc1ccccc1[N+](=O)[O-])c1ccccc1 | -0.207% (inactive)
CCOC(=O)c1ccccc1NC(=O)CSc1nc2c(sc(=S)n2CC)c(=O)[nH]1 | 0.302% (inactive)
O=C(CCCCCCCC(=O)N1CCCCC1)N1CCCCC1 | -2.28% (inactive)
Nc1cc2c(cc1Br)-c1ccc(F)cc1C2=O | -2.11% (inactive)
O=C1NC(c2ccccc2)Cc2ccncc21 (centres undefined) | 0.404% (inactive)
Cc1ccc(OCCNC(=O)c2cccc(S(=O)(=O)N3CCN(Cc4ccccc4)CC3)c2)cc1 | 3.25% (inactive)
O=C1CC(c2ccccc2)C(c2ccccc2)=NN1 (centres undefined) | -1.44% (inactive)
Nc1ccc2c(c1)C(=Cc1cccnc1)c1ccccc1-2 | -0.161% (inactive)
Oc1ccc(-c2nc3ccccc3nc2-c2ccc(O)cc2O)c(O)c1 | 1.75% (inactive)
O=C(Nc1ccccc1)Oc1cccc2cccnc12 | -0.849% (inactive)
O=[N+]([O-])c1ccc(NS(=O)(=O)c2ccccc2)c(Cl)c1 | -1.29% (inactive)
O=C(Cc1ccc(Cl)cc1)c1ccccc1 | 3.5% (inactive)
O=C1C(=O)N(c2ccccc2)C(c2ccccc2)C1c1ccccc1 (centres undefined) | 2.65% (inactive)
Cc1cc([N+](=O)[O-])ccc1NS(=O)(=O)c1ccccc1 | 2.79% (inactive)
O=C(c1ccc2c(c1)C(=O)N(Cc1ccncc1)C2=O)N1CCN(S(=O)(=O)c2ccc(OC(F)(F)F)cc2)CC1 | 5.12% (inactive)
O=S(=O)(Cc1ccc(Cl)cc1Cl)c1ccc(Cl)cc1 | -2.04% (inactive)
Cc1c(NS(=O)(=O)c2cccc(C(=O)Nc3ccc(SC(F)F)cc3)c2)c(=O)n(-c2ccccc2)n1C | -1.93% (inactive)
C[n+]1cccc(C(=O)O)c1 | 8.24% (inactive)
CCCCN(C(=O)c1cccc(N2C(=O)c3ccccc3C2=O)c1)c1c(N)n(CCCC)c(=O)[nH]c1=O | -5.63% (inactive)
CSCCC(NS(=O)(=O)c1ccc(C)cc1)C(=O)N(C)CC(=O)Nc1ccccc1Br (centres undefined) | -2.58% (inactive)
COc1ccccc1NC(=O)N(O)C1(C#N)CCCCC1 | 6.65% (inactive)
O=C(Nc1c[nH]c(=O)[nH]c1=O)OCc1ccccc1 | -3.52% (inactive)
COc1cc2c(cc1OC)C(Cc1cc(OC)c(OC)cc1[N+](=O)[O-])=NCC2 | -4.04% (inactive)
CN(O)C(=S)c1ccccc1 | 0.436% (inactive)
Cc1ccc(S(=O)(=O)c2cc3c(=O)n4cccc(C)c4nc3n(CCc3ccccc3)c2=N)cc1C | -0.419% (inactive)
O=C1OC(Oc2ccc(Br)cc2)(c2ccccc2)c2ccccc21 (centres undefined) | 4.41% (inactive)
N#CC1(Nc2ccc(-c3ccc(Cl)cc3)cc2)CCCC1 | -0.935% (inactive)
